Source: PubChem BioAssay (NCI)
About 83,000 compounds went through this panel and 20% of them were active in at least one assay; those are over-represented in the sample as a whole.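 96-well plates, one dose, 48 hours. Percent growth reported; active if below 10.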 Values without a mark were called inactive. Activity calls are given as the source filed them.

Tested on: LOX IMVI melanoma
Assay: NCI-60 one-dose screen, 48 h (100 = growth as untreated, 0 = no growth, -100 = all killed)
Details: 10 µM

Row | Structure (SMILES) | growth
1 | Clc1ccc(/C=C2\CCCC3C2=Nc2ccccc2NC3c2ccc(Cl)cc2)cc1 (stereo not given) | -27.5% (active)
2 | CCC(c1ccc(OC)cc1)C(CC)c1ccc(O)c(CN2CCN(C)CC2)c1 (stereo not given) | 46.2%
3 | CC[C@@H](C(=O)[C@H](C)[C@H](O)[C@@H](C)[C@H]1O[C@H]([C@@H](CC)C(=O)N(CC)CC)CC[C@H]1C)C1O[C@]2(C=C[C@@H](O)[C@]3(CC[C@@](C)([C@H]4CC[C@](O)(CC)[C@H](C)O4)O3)O2)[C@H](C)C[C@@H]1C (stereo not given in full) | 31%
4 | c1ccc(/C(=N\Nc2ccc3ccccc3n2)c2ccccn2)cc1 | -13.5% (active)
5 | O=C(NCCCNS(=O)(=O)c1ccc(Cl)cc1)Nc1ccc(-n2cc(-c3ccncc3)c(-c3ccc(Cl)c(O)c3)n2)cc1 | 24.1%
6 | Nc1ncnc2c1ncn2C1(CO)OCC(O)C(O)C1O (stereo not given) | 94.4%
7 | CN(C)CCOc1ccc(-c2nc3sccn3c2-c2ccnc(S(C)(=O)=O)n2)cc1 | 97.5%
8 | CC[C@H]1OC(=O)[C@H](C)[C@@H](O[C@H]2C[C@@](C)(OC)[C@@H](O)[C@H](C)O2)[C@H](C)[C@@H](O[C@@H]2O[C@H](C)C[C@H](N(C)C)[C@H]2O)[C@](C)(OC)C/C(C)=C2/O[C@@]1(C)C=C2C | -85.1% (active)
9 | COc1cc(/C=C2\CCCC3=C2NC(N)=NC3c2cc(OC)c(OC)c(OC)c2)cc(OC)c1OC (stereo not given) | -46.7% (active)
10 | O=[N+]([O-])c1cccc(/C=N/NC(=S)NC23CC4CC(CC(C4)C2)C3)c1 | 76.4%
11 | CNC(=O)c1cc(Oc2ccc3c(c2)sc2nc(-c4ccc(N)cc4)cn23)ccn1 | 22.7%
12 | COc1ccc2c(c1)OC(N)=C(C#N)C2c1cc(OC)c(OC)c(OC)c1 (stereo not given) | 12.7%
13 | S=C(NCc1ccccc1)NCc1ccccc1 | 95.6%
14 | CC(=O)OC1C=CC(OC(C)=O)O1 (stereo not given) | 80.4%
15 | Cc1ccc(Cl)cc1NC(=O)CCl | 42.2%
16 | CCC(C)[C@H](NC(C)=O)C(=O)N[C@@H](CCCNC(=N)N)C(=O)N[C@@H](CCCCN)C(=O)N[C@@H](CC1CCC(O)CC1)C(=O)NC(C(=O)N[C@@H](CCSC)C(=O)N[C@@H](CCCNC(=N)N)C(=O)N[C@@]1(C)CCC/C=C\CCC[C@@](C)(C(=O)NC(C(=O)N[C@@H](CCC(=O)O)C(=O)N[C@@H](CC(C)C)C(=O)N[C@H](C(=O)N[C@@H](CCC(=O)O)C(N)=O)C(C)C)[C@@H](C)O)NC(=O)[C@H](CCC(N)=O)NC(=O)[C@H](CC(C)C)NC(=O)[C@H](CC(C)C)NC1=O)[C@@H](C)O (stereo not given in full) | 109%
17 | COc1cc2cc(Oc3ccc(NC(=O)c4cccc(C(F)(F)F)c4)cc3)c(C)nc2cc1OC | 45.8%
18 | COC(=O)C1(O)NC(=C(C#N)C#N)C(C#N)=C1C(=O)c1ccc(OC)c(OC)c1 (stereo not given) | 99.4%
19 | COc1ccc(-c2onc(N)c2-c2cc(OC)c3c(c2)OCO3)cc1 | 34.7%
20 | NC(N)=N/N=C(\c1ccccc1)C(O)c1ccccc1 (stereo not given) | 94.2%

Row | Structure (SMILES) | growth
21 | COc1cc2cc(Oc3ccc(NC(=O)c4ccccc4)cc3)c(C)nc2cc1OC | 86.5%
22 | CS(=O)(=O)c1nccc(-c2c(-c3cccc(OCc4ccc(F)cc4)c3)nc3sccn23)n1 | 36.6%
23 | CCOC(=O)c1cc(C(=O)c2ccc(F)cc2F)n2ccccc12 | 90.4%
24 | O=C(N/N=C/c1ccc(Cl)cc1)c1ccccc1Nc1cccc(C(F)(F)F)c1 | 83.7%
25 | CC(C)(C)OC(=O)N1CCc2c(sc3ncnc(N/N=C/c4ccccc4Br)c23)C1 | 55.5%
26 | CC(C)N(CCOc1ccc(-c2nc3sccn3c2-c2ccnc(S(C)(=O)=O)n2)cc1)C(C)C | 72.7%
27 | CN(C)CCCOc1ccc(NC2=C(Cl)C(=O)C(Nc3ccc(OCCCN(C)C)cc3)=C(Cl)C2=O)cc1 | -80.5% (active)
28 | COc1cccc(C2C(C#N)=C(N)Oc3cc(N)ccc32)c1 (stereo not given) | 43.6%
29 | Cc1ccc(NCCN(C)CC(C)O)c2c(=O)c3ccccc3sc12 (stereo not given) | 12.6%
30 | CCCCN(CCCC)C(=O)[C@H](CC)[C@@H]1CC[C@@H](C)[C@@H]([C@H](C)[C@@H](O)[C@@H](C)C(=O)[C@H](CC)C2O[C@]3(C=C[C@@H](O)[C@]4(CC[C@@](C)([C@H]5CC[C@](O)(CC)[C@H](C)O5)O4)O3)[C@H](C)C[C@@H]2C)O1 (stereo not given in full) | 2.12% (active)
31 | CC(C)N(CCOc1cccc(-c2nc3sccn3c2-c2ccnc(S(C)(=O)=O)n2)c1)C(C)C | 84.3%
32 | NC(=O)c1cccc(-n2ccc3cc(NC(=O)Nc4ccc(Cl)c(C(F)(F)F)c4)ccc32)n1 | 76.9%
33 | COc1cccc(-c2nc3sccn3c2-c2cccc(S(C)(=O)=O)c2)c1 | 88.6%
34 | COc1ccc(Cl)cc1Nc1nc(C(F)(F)F)ccc1C(=O)N/N=C/c1ccc(Cl)cc1 | 26.7%
35 | CCOc1ccccc1/C=N\N=C\c1ccccc1O | 90.3%
36 | CN(C)c1ccc(/C=N/NC(=O)c2ccccc2Nc2cccc(C(F)(F)F)c2)cc1 | 65.3%
37 | COc1cc2cc(Oc3ccc(NC(=O)Nc4cccc(C(F)(F)F)c4)cc3)c(C)nc2cc1OC | 9.78% (active)
38 | O=C(Nc1cc(Cl)cc2c1-c1ccc(Cl)cc1C2O)C(Cl)Cl (stereo not given) | 76.2%
39 | C/C(=N\O)c1ccc(NC(=O)CSc2nnc(-c3ccccc3)n2-c2ccccc2)cc1 | 63.6%
40 | CCN(CC)CCCOc1cccc2c1C(=O)c1cccc(OCCCN(CC)CC)c1C2=O | 16.9%
